High-throughput results: PubChem BioAssay, several laboratories
Vif inh: inhibitors of HIV Vif | HEK293T cells, Vif self-association by quenched fluorescence, imaging, 24 h | inhibition, % at 7.49 µM | 0.35% of 340,000 active; in the data active = inhibition above about 50%, passing the limit was not always enough; inconclusive = no clear call, values can overlap the other calls; inactive = below about 31%
ABCB6 inh MLPCN: blocks the human ABCB6 transporter; Q9NP58; K562-ABCB6 porphyrin accumulation, flow cytometry, 1 h; active compounds read low; fluorescence ratio to DMSO, % at 10 µM; 0.19% of 360,000 active;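 active = fluorescence ratio to DMSO below 75%, the collection mean minus 3 SD; inconclusive = too few cells collected in the well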;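 note: signal is porphyrin accumulated inside mitochondria; 100% equals median channel fluorescence of DMSO control wells; lower ratio means ABCB6 inhibition with less porphyrin fluorescence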
Myeloid diff MLP: promotes myeloid progenitor differentiation. ER-HoxA9 myeloid progenitors, lysozyme-GFP differentiation, flow cytometry. calls only at 10 µM. 1% of 360,000 active. AID 624256;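 active = normalized GFP-positive differentiation at or above the plate's own cutoff, the solvent-only control mean plus 3 SD; inconclusive = no clear call, values can overlap the other calls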;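 note: cells exposed to compound for four days before flow analysis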
Glyco luc inh: blocks N-linked glycosylation in D54 reporter cells. D54 ERlucT glycosylation luciferase reporter, 24 h; percent of 100 nM tunicamycin response. reporter increase, % at 12.5 µM. 0.23% of 360,000 active;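 active = mean luciferase reporter signal, scaled so untreated is 0 and the glycosylation-blocking control 100, at or above a set limit in every replicate; inconclusive = mean reaches the limit but not every replicate does; inactive = mean below the limit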;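 note: luciferase carries N-glycosylation sites so blocking glycosylation raises the light; 0% = median of neutral control wells and 100% = median of 100 nM tunicamycin wells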
RAD54 branch: RAD54 (human) branch migration inhibition; Q92698; RAD54 Holliday junction branch migration, FAM/BHQ fluorescence; inhibition, % at 10.4 µM; 0.14% of 360,000 active;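 active = mean normalized replicate activity at least 40 and at least half of replicates scoring 40 or more; inconclusive = only one of the two criteria met; inactive = mean below 40 and under half of replicates reaching 40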;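 note: 0% = median of neutral control wells and 100% = median of positive control wells; inhibitors cause a drop in the FAM fluorescence signal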
Target sequence (Q92698 whole entry, looked up): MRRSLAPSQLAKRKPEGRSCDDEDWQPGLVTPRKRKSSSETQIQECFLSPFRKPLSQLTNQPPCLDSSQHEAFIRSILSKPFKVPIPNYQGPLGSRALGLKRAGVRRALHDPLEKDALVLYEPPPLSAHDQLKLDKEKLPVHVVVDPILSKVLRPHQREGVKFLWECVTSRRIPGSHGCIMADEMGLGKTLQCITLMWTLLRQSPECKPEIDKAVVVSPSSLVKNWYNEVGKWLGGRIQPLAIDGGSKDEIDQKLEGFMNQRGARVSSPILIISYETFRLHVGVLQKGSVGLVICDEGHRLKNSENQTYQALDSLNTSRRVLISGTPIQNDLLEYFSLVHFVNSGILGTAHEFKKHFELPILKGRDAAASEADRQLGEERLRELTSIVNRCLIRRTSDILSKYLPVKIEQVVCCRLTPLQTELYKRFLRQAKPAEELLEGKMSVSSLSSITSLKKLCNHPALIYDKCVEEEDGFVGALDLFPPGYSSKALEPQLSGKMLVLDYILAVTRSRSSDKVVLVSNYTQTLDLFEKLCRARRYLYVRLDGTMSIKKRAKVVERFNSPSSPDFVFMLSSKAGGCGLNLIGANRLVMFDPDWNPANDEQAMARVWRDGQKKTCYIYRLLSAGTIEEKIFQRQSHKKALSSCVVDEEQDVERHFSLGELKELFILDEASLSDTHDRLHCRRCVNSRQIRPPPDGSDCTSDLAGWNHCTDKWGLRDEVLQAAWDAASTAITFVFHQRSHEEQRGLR
An asterisk follows results filed as active; i = inactive; ? = inconclusive; · = not tested or not shown; + = active, no number. Most compounds without a hit are left out; they make up all but 1.6% or so of the library.

SMILES	Vif inh	ABCB6 inh MLPCN	Myeloid diff MLP	Glyco luc inh	RAD54 branch
CC(OC(=O)c1c[nH]c2ccccc12)C(=O)N1CCCC1 (stereo unspecified)	64*	96	i	0	-13
C[C@H]1CN([C@@H](C)CO)C(=O)c2ccccc2-c2ccccc2CO[C@H]1CN(C)Cc1cccc(F)c1	·	·	·	·	0
O=C(COc1ccccc1CNCc1ccccc1)Nc1ccccc1	-6	111	i	47*	·
O=C(NCCc1ccccc1)C(c1cccs1)N(C(=O)CCl)c1ccc(Cl)cc1 (stereo unspecified)	18	33*	?	8	·
Oc1cccc2c3c(oc12)CCCC3	70*	96	i	-1	-3
C[C@H]1CN([C@@H](C)CO)C(=O)c2cc(NS(=O)(=O)c3ccccc3)ccc2O[C@H]1CN(C)C(=O)Nc1ccccc1	·	·	·	·	0
C[C@@H]1CN([C@H](C)CO)C(=O)c2cccc(NC(=O)c3ccncc3)c2O[C@@H]1CN(C)CC1CC1	·	·	·	·	-7
CN1CCN(S(=O)(=O)NC[C@H]2O[C@@H](n3cnc4c(N)ncnc43)[C@H](O)[C@@H]2O)CC1	·	94	+	2	0
C[C@@H]1CN([C@@H](C)CO)C(=O)c2cc(NC(=O)NC3CCCCC3)ccc2O[C@@H](C)CCCCO[C@@H]1CN(C)S(=O)(=O)c1ccc(F)cc1	·	·	·	·	-7
C[C@@H](NC(=O)[C@@H]1[C@@H](CO)[C@@H]2Cn3c(cccc3=O)[C@@H]2N1CC1CCCC1)c1ccccc1	·	·	·	·	1
CC(C)C(NC(=O)c1ccco1)C(=O)OCC(=O)c1ccccc1 (stereo unspecified)	-9	99	i	1	·
COc1ccccc1N(O)C1CC(=O)N(c2ccc(Br)cc2)C1=O (stereo unspecified)	-2	89	i	1	-7
NC(=S)Nc1cc2ccccc2c2ccccc12	-2	105	i	3	9
N#C/C(=C\c1ccccn1)c1nc2ccccc2s1	·	941	+	18	-8
C/C(=N\NC(=O)c1ccc(CSc2cccc3cccnc23)cc1)C1CCCCC1	·	91	+	-1	·
C[C@H]1CCCCO[C@@H](CN(C)C(=O)NC2CCCCC2)[C@@H](C)CN([C@@H](C)CO)C(=O)c2cc(NS(=O)(=O)c3ccccc3)ccc2O1	·	·	·	·	2
CCC(C)[C@H](NC(=O)[C@@H]1Cc2c([nH]c3ccccc23)C2c3ccccc3C(=O)N21)C(=O)N1CCC[C@@H]1C(=O)O (stereo partly specified)	-3	100	i	2	5
C[C@@H]1CN([C@H](C)CO)C(=O)c2cc(NC(=O)Nc3ccc(C(F)(F)F)cc3)ccc2O[C@H]1CN(C)C(=O)Nc1ccc(F)cc1	-1	100	+	-4	4
O=C(C[C@@H]1C=C[C@@H](NC(=O)c2ccc(F)cc2)[C@@H](CO)O1)NCCc1ccncc1	·	·	·	·	5
C[C@@H](NC(=O)C[C@H]1CC[C@H]2[C@@H](COC[C@H](O)CN2C(=O)Nc2cc(Cl)cc(Cl)c2)O1)c1ccccc1	·	·	·	·	-9
CC(C)(C)S(=O)(=O)N1C[C@@H]2CC/C=C\C/C(c3ccccc3)=C\2[C@H]1CCO	·	103	i	38*	-6
CCc1csc(N2[C@H](C#N)[C@H](c3ccc(C4=CCCC4)cc3)[C@H]2CO)n1	·	·	·	·	-2
Nc1nc(N)nc(-c2ccc(Cl)cc2)n1	-3	94	i	1	0
CC(C)(C)[S@@](=O)N1Cc2cc(C(=O)NCc3ccc4c(c3)OCO4)nc(-c3cccc(-c4ccncc4)c3)c2[C@H]1CCO	·	·	·	·	-2
COc1ccc(S(=O)(=O)N(C)C[C@@H]2Oc3ccc(NC(=O)Nc4ccc5c(c4)OCO5)cc3C(=O)N([C@@H](C)CO)C[C@H]2C)cc1	·	·	·	·	57*
SMILES	Vif inh	ABCB6 inh MLPCN	Myeloid diff MLP	Glyco luc inh	RAD54 branch
O=C1/C(=C\c2ccccc2)SC(=S)N1CCC(=O)N1CCCCC1CCO (stereo unspecified)	-4	98	?	-3	-10
CCOC(=O)C1=C(C)N=c2s/c(=C\c3ccc(OC(C)=O)cc3)c(=O)n2C1/C=C/c1ccccc1 (stereo unspecified)	-4	179	+	-3	·
CC1=C(C(=O)O)N2C(=O)C(NC(=O)c3nn(C)cc3[N+](=O)[O-])C2SC1 (stereo unspecified)	-1	107	i	3	-1
COc1ccc(S(=O)(=O)N(C)C[C@H]2OCCCC[C@@H](C)Oc3ccc(NS(=O)(=O)c4ccccc4)cc3C(=O)N([C@@H](C)CO)C[C@H]2C)cc1	·	·	·	·	-6
CC(=O)OCCNc1cc(Sc2nc3ccccc3[nH]2)c2nonc2c1[N+](=O)[O-]	-10	97	+	-2	·
CCCCN(C)C1=CC2=CC(=C(C#N)C#N)CCC2CC1 (stereo unspecified)	-2	430	+	2	·
O=C(COc1ccc(C(=O)c2ccccc2)cc1)NCc1ccc(F)cc1	6	99	i	29*	·
Cc1c(NC(=O)c2cc3ccccc3o2)c(=O)n(-c2ccccc2)n1C	1	101	i	-2	-4
CCCCOc1ccc(C(=O)NCC(=O)NC(C)CCc2ccccc2)cc1 (stereo unspecified)	0	103	+	-2	-1
COc1ccc(OC)c(N2C(N)=NC(N)=NC23CCCC3)c1	-1	98	i	3	-9
CCn1c(SCC(=O)NCC2CCCO2)nnc1-c1ccc(Cl)cc1 (stereo unspecified)	54*	92	i	0	-3
O=C(NN=C1CCCC1)c1sc2ccccc2c1Cl	2	93	i	0	·
CC(C)C#Cc1ccc([C@H]2[C@@H](CO)N(C(=O)c3ccccn3)[C@H]2C#N)cc1	·	·	·	·	-12
CCCCN(C=O)c1c(CC)nc2ccc(C(=O)NCCc3c[nH]c4ccccc34)cn12	6	103	i	4	3
O=C(C[C@@H]1C/C=C/CC[C@H](Cc2ccc(F)cc2)C(=O)OC[C@@H](Cc2ccccc2)NC1=O)N[C@H](CO)Cc1ccccc1	8	97	i	126*	1
C[C@@H]1CCCCO[C@H](CN(C)S(=O)(=O)c2ccccc2)[C@@H](C)CN([C@@H](C)CO)C(=O)c2cc(NC(=O)C3CCCCC3)ccc2O1	·	·	·	·	-1
COc1ccc(N2CCN(C(=O)C(=O)c3cn(CC(=O)N4CCCCCC4)c4ccccc34)CC2)cc1	-17	166	+	-2	12
C[C@@H]1CN([C@H](C)CO)C(=O)c2c(c3ccccc3n2C)-c2ccccc2CO[C@@H]1CN(C)C(=O)Nc1ccccc1C(F)(F)F	53*	94	i	1	-10
Cc1ccn2c(NC3CCCCC3)c(-c3ccc(SC4CCCCC4)cc3)nc2c1	·	99	+	·	·
COc1ccc(-c2sc3ccccc3c2-c2ccc(OCCN3CCCCC3)cc2)cc1	10	99	i	-8	8
COc1cc(OC)cc(C(=O)NCC(=O)NC(C)CCc2ccccc2)c1 (stereo unspecified)	1	85	i	-1	0
Cc1cccc(OCC(=O)N2CCN(c3nnc(-c4ccccc4)c4ccccc34)CC2)c1	-2	98	i	-6	·
COc1ccc(S(=O)(=O)N2CCCCC2)cc1NC(=O)c1[nH]c(C)c(C(C)=O)c1C	12	98	i	55*	-1
COc1ccc(NC(=O)N(C)C[C@@H]2OCCCC[C@@H](C)Oc3ccc(NS(=O)(=O)c4ccccc4)cc3C(=O)N([C@H](C)CO)C[C@H]2C)cc1	·	·	·	·	-11
C[C@@H]1CN([C@H](C)CO)C(=O)c2cc(NC(=O)C3CCCCC3)ccc2O[C@@H](C)CCCCO[C@@H]1CN(C)C(=O)NC1CCCCC1	·	·	·	·	-7
CCOc1ccc(NC(N)=O)cc1	65*	102	i	0	1
